Experimental findings from PubChem BioAssay are described below.

Each structure is given as a SMILES string. Active and inactive are the calls of the source. Unless noted, the rule behind the calls is not given here.

For assay [1], the system named is Wnt5a (protein binding on small-molecule microarray). As to the kind of experiment: small molecules binding Wnt5a protein – biophysical, small-molecule microarray, 635/667 nm fluorescence, primary screen (AID 1142).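 Note: fluorescence read at 667 nm with signal to noise per printed feature.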 As to conditions: 635 nm fluorescence, higher = more signal.
Assay [2] is described as follows: ATP-based viability of Huh7 replicon cells – cell-based, CellTiter-Glo luminescence, basal, 48 h, cytotoxicity control for HCV replication inhibitor project, primary screen (AID 1143).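 Note: Huh7 hepatoma cells carrying a hepatitis C replication reporter with no stimulus; test concentration not given here.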 As to conditions: higher = more signal, called active from +8 up or from −8 down. Background: Replicon systems follow genome replication, usually without infectious particles.
Assay [3] can be described thus: Pseudomonas biofilm growth suppression – PAO1 strain, BacTiter-Glo luminescence, LB-PBS, primary screen (AID 1144). As to conditions: P. aeruginosa PAO1 biofilm, 12 h, higher = more signal.
Assay [4] is described as follows: basal CRE-LacZ reporter activity in PC12 – cell-based, unstimulated, primary screen (AID 1145). The note with it: no forskolin, luminescence, 4.5 h, higher = more signal, called active from +8 up or from −8 down.
Assay [5] is described as follows: forskolin-driven CRE-LacZ activity in PC12 – cell-based, CRE-LacZ reporter, forskolin-stimulated, primary screen (AID 1146).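 Note: PC12 cells with 6xCRE LacZ reporter stimulated by forskolin 10 µM; beta-galactosidase reporter signal reflecting CREB driven transcription.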 As to conditions: luminescence, 4.5 h, higher = more signal, called active from +8 up or from −8 down.
In assay [6] the target is Streptavidin (Streptomyces avidinii) (UniProt P22629). As to the kind of experiment: compounds binding control protein streptavidin – biophysical, small-molecule microarray, 635/667 nm fluorescence, artefact control for SMM compound annotation, primary screen (AID 1147).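 Note: signal reflects streptavidin binding to arrayed compounds as a control protein.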 As to conditions: higher = more signal.
Chain of Streptavidin (Streptomyces avidinii) (P22629 whole entry, looked up): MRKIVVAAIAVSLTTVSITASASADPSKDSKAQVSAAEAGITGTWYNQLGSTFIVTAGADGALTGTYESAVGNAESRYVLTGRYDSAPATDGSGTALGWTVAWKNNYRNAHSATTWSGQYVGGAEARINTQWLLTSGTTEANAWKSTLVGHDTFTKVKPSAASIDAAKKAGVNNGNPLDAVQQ
Assay [7] is described as follows: probe aInhba binding on compound microarray – biochemical, small-molecule microarray, 635/667 nm fluorescence, primary screen (AID 1148).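 Note: score merges 667nm spot fluorescence with signal-to-noise for antibody binding to printed compounds.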 As to conditions: higher = more signal.
Assay [8] concerns the target Torsin-1A (Homo sapiens) (UniProt O14656). As to the kind of experiment: TOR1A wild-type binding on microarray – cell lysate, small-molecule microarray, lysate, 635/667 nm, primary screen (AID 1149). The note with it: COS7 hTOR1A-WT lysate, 635 nm fluorescence, higher = more signal.
For assay [9] the target is unchanged. As to the kind of experiment: torsin A mutant lysate binding on microarrays – cell lysate, small-molecule microarray, COS7 lysate, 635/667 nm fluorescence, primary screen (AID 1150).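 Note: score pools 667 nm emission and signal to noise measuring lysate protein binding.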 The note with it: COS7 hTOR1A mutant lysate, 635 nm fluorescence, higher = more signal.
The subject of assay [10] is Sonic hedgehog protein (Shh). As to the kind of experiment: Sonic hedgehog microarray binding compounds – biochemical, small-molecule microarray, 635/667 nm fluorescence, primary screen (AID 1151).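 Note: Shh protein binding to compounds spotted on small-molecule microarray slides; score combines spot fluorescence intensity with signal-to-noise across triplicate slides.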 The note with it: 635 nm fluorescence, higher = more signal.
Assay [11] is described as follows: optical density shifts of acrAB sulA E. coli – strain DRC41, OD650, 48 h, E. coli filamentation inducer project, primary screen (AID 1152).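 Note: E. coli MC1000 strain DRC41 lacking acrAB efflux pump and sulA.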 The note with it: higher = more signal, called active from +8 up or from −8 down.
Assay [12] in a line: probe aLefty1 binding on compound microarray – biochemical, small-molecule microarray, 635/667 nm fluorescence, primary screen (AID 1153).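 Note: score merges spot fluorescence with signal-to-noise ratio from the scanned slide images.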 As to conditions: higher = more signal.
Assay [13] in a line: plasmodial surface anion channel blockers, osmotic lysis – cell-based, P. falciparum Indochina, OD700, 1 h, primary screen (AID 1154). The note with it: P. falciparum Indochina infected RBC osmotic lysis, higher = more signal, called active from +8 up or from −8 down.
A short description of assay [14]: plasmodial surface anion channel blockers, osmotic lysis – cell-based, P. falciparum Indochina, OD700, 2 h, primary screen (AID 1155).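 Note: lysis reports solute entry through the parasite surface anion channel PSAC.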 As to conditions: P. falciparum Indochina infected erythrocytes, higher = more signal, called active from +8 up or from −8 down.
Assay [15] can be described thus: changes in parasitized red cell lysis, either direction – P. falciparum Indochina, OD700, 3 h, PSAC antagonist project, primary screen (AID 1156). The note with it: P. falciparum-infected erythrocytes, osmotic lysis, higher = more signal, called active from +8 up or from −8 down.
Assay [16] is described as follows: plasmodial surface anion channel blockers, osmotic lysis – cell-based, P. falciparum Indochina, OD700, 18 h, primary screen (AID 1157). As to conditions: P. falciparum Indochina infected erythrocytes, osmotic lysis OD700, 18 h; higher = more signal, called active from +8 up or from −8 down.
A short description of assay [17]: S6 kinase pathway phospho-S6 level changes – cell-based, A549, cytoblot, luminescence, serum-stimulated, primary screen (AID 1158).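 Note: serum-stimulated A549 lung adenocarcinoma cells; signal is phosphorylated S6 detected by cytoblot immunostaining with HRP secondary.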 As to conditions: 5 h, higher = more signal.
In assay [18] the target is NADPH oxidase 2 (Homo sapiens) (UniProt P04839). Nature of the assay: compounds shifting NOX2 Amplex Red fluorescence – cell-based, HEK293-NOX2, PMA-stimulated, NOX inhibitor project, primary screen (AID 1159). Note: test concentration not given here. As to conditions: 45 min, higher = more signal, called active from +8 up or from −8 down.
Chain of NADPH oxidase 2 (Homo sapiens) (P04839 whole entry, looked up): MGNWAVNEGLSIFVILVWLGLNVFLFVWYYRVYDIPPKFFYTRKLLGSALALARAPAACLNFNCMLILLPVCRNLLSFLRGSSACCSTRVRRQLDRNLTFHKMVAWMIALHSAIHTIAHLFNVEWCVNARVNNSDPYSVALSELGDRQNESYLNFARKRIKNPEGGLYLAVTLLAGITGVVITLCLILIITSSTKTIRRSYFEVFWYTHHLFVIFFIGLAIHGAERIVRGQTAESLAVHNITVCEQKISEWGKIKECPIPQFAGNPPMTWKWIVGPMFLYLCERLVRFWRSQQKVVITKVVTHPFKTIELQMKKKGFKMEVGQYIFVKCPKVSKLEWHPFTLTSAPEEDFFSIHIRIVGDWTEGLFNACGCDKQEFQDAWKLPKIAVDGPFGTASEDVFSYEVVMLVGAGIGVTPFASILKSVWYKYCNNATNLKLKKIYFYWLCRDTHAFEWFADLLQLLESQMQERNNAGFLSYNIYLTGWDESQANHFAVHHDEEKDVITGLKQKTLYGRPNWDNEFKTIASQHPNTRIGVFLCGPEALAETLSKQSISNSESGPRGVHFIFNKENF
In assay [19] the target is NADPH oxidase 4 (Homo sapiens) (UniProt Q9NPH5). As to the kind of experiment: compounds shifting NOX4 Amplex Red fluorescence – cell-based, HEK293-NOX4, tetracycline-induced, NOX inhibitor project, primary screen (AID 1160). The note with it: HEK293-NOX4, Amplex Red H2O2 fluorescence, 45 min; higher = more signal, called active from +8 up or from −8 down.
Chain of NADPH oxidase 4 (Homo sapiens) (Q9NPH5 whole entry, looked up): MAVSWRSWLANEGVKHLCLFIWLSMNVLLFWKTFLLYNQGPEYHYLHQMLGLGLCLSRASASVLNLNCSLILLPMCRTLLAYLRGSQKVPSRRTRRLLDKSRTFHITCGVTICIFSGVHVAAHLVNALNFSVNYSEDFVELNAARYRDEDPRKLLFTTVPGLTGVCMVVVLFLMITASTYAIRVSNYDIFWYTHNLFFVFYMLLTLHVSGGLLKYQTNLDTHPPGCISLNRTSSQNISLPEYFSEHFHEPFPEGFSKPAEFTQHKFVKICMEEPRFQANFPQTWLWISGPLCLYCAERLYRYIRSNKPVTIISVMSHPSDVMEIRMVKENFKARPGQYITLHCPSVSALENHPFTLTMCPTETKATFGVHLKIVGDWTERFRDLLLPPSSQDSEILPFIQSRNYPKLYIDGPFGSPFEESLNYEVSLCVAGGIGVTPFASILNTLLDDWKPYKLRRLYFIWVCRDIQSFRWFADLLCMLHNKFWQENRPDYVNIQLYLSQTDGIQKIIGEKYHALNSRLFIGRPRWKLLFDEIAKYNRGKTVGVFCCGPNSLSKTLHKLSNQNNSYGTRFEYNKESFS
For assay [20], the target named is NADPH oxidase 5 (Homo sapiens) (UniProt Q96PH1). Nature of the assay: compounds shifting NOX5 Amplex Red fluorescence – cell-based, HEK293-NOX5, NOX inhibitor project, primary screen (AID 1161). As to conditions: HEK293-NOX5, ionomycin, 45 min, higher = more signal.
Chain of NADPH oxidase 5 (Homo sapiens) (Q96PH1 whole entry, looked up): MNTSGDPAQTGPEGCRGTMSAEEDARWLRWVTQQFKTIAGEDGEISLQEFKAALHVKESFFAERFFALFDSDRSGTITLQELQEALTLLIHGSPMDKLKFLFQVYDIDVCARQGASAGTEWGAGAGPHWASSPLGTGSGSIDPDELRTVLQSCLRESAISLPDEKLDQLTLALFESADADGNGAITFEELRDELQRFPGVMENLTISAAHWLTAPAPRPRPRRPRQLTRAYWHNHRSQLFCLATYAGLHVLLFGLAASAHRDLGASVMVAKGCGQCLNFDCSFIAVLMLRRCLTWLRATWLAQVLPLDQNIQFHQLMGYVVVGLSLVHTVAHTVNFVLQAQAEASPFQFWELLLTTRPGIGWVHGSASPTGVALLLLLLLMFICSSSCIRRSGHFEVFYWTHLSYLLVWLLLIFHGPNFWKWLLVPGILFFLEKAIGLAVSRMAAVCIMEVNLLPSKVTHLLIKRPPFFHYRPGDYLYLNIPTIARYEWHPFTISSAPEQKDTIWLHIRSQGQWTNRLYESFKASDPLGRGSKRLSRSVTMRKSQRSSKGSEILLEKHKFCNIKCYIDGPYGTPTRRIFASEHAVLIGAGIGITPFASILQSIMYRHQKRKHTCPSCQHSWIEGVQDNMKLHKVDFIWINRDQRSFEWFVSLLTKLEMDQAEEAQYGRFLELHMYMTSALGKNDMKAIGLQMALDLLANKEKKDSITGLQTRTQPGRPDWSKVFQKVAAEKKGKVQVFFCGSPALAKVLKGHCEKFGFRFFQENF

Chain of Torsin-1A (Homo sapiens) (O14656 whole entry, looked up): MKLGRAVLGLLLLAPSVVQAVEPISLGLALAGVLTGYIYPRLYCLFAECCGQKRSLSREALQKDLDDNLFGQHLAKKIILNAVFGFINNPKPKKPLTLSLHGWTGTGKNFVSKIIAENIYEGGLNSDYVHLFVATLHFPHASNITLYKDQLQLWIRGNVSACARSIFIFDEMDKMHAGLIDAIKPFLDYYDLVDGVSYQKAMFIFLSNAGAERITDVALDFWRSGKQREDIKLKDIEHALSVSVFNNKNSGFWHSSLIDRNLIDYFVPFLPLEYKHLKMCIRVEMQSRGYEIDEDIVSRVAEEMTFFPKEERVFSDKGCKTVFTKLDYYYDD

As to `NC(=O)NCC#Cc1ccc2c(c1)[C@]1(C(=O)N2)[C@H](C(=O)Nc2nc3ccccc3s2)[C@H]2C(=O)O[C@H](c3ccccc3)[C@H](c3ccccc3)N2[C@@H]1c1ccccc1OCCO`, the composite z-score in [1] is 0.436; in assay [6], 2.4; in assay [7], 0.105; with Torsin-1A (Homo sapiens) [8] it was -0.3; with Torsin-1A (Homo sapiens) [9] it was 0.0607; in [10], 2.04. In [12], this compound gave a composite z-score of 1.33. Further, the z-score is -4.58 (inactive) in assay [2]; -1.22 (inactive) in [3]; 0.0776 (inactive) in assay [4]; -0.327 (inactive) in [5]; 1.07 (inactive) in assay [11]; 1.39 (inactive) in assay [13]. In addition, the z-score was 0.831 (inactive) in assay [14]; 1.18 (inactive) in assay [15]; -0.247 (inactive) in assay [16]; 1.76 in assay [17]; 0.643 (inactive) in [18]; -0.228 (inactive) in [19]. Also, in [20], the z-score is -3.4.
`CC(C)OC(=O)C=C1C[C@@H](c2ccccn2)O[C@@H](c2ccccn2)O1`: the composite z-score is 0.144 in [1]; 0.546 in [6]; -0.0001 in assay [7]; 0.0581 in the assay with Torsin-1A (Homo sapiens) [8]; 0.0457 with Torsin-1A (Homo sapiens) [9]; 1.7 in assay [10]. The compound further had a composite z-score in [12] of -0.0559. For the same compound, the z-score in assay [2] is -0.891 (inactive); in assay [3] it was 0.589 (inactive); in assay [4], -0.0137 (inactive); in assay [5], -0.322 (inactive); in assay [11], -0.167 (inactive); in [13] it was 5.54 (inactive). Also, the z-score in assay [14] was 1.2 (inactive); in assay [15], -0.277 (inactive); in assay [16], 0.562 (inactive); in [17] it was -0.0693; in [18], -0.223 (inactive); in assay [19], -0.461 (inactive). Besides, the z-score in assay [20] was -0.405.
On to `O=C1OCCC/C=C\[C@H]2OC34C=CCN(Cc5ccccc5)C(=O)[C@H]3N(CCCO)C(=O)[C@@H]4C12` (stereo not given in full), for which the composite z-score in [1] is -0.597; in [6], -1.1; in assay [7] it was -0.176; with Torsin-1A (Homo sapiens) [8], -1.14; with Torsin-1A (Homo sapiens) [9] it was -2.13; in [10], -0.85. The compound also yielded a composite z-score in assay [12] of 0.042. For the same compound, the z-score in assay [2] is -0.639 (inactive); in assay [3], 2.87 (inactive); in assay [4], 0.593 (inactive); in assay [5] it was -0.59 (inactive); in [11], 0.616 (inactive); in assay [13], 1.21 (inactive). Besides, the z-score in assay [14] is 0.486 (inactive); in assay [15] it was -0.0156 (inactive); in assay [16] it was 0.211 (inactive); in assay [17] it was -0.506; in [18], 1.76 (inactive); in [19], -1.71 (inactive). In addition, the z-score in assay [20] amounted to 2.38.
As to `CC(C)C[C@@H]1NC(=O)[C@@H]2C[C@H](C(=O)NCc3ccc(F)cc3)[C@H](c3cccc(OCCO)c3)N2C1=O`, the composite z-score is 1.9 in assay [1]; -0.443 in [6]; 0.286 in assay [7]; 0.265 with Torsin-1A (Homo sapiens) [8]; 1.3 with Torsin-1A (Homo sapiens) [9]; 1.75 in [10]. Besides, the composite z-score in assay [12] is -0.204. In addition, the z-score in assay [2] is -0.119 (inactive); in assay [3], -1.53 (inactive); in [4], 0.826 (inactive); in assay [5], -0.798 (inactive); in [11] it was 1.39 (inactive); in [13], 8.19 (active). The z-score in assay [14] was 0.722 (inactive); in assay [15] it was -1.79 (inactive); in [16], 0.546 (inactive); in assay [17], 0.74; in assay [18], 1.33 (inactive); in assay [19], 1.08 (inactive). The z-score in assay [20] worked out at 1.44.
`NC(=O)NCC#Cc1ccc2c(c1)[C@]1(C(=O)N2)[C@H](c2ccc(O)cc2)N2[C@H](c3ccccc3)[C@H](c3ccccc3)OC(=O)[C@H]2[C@@H]1C(=O)O`: the composite z-score is -0.763 in assay [1]; -0.256 in [6]; -0.299 in [7]; -1.13 in the assay with Torsin-1A (Homo sapiens) [8]; -0.914 with Torsin-1A (Homo sapiens) [9]; -0.453 in [10]. In addition, the composite z-score in [12] is -0.573. In addition, the z-score in assay [2] was 0.0192 (inactive); in [3], -0.248 (inactive); in assay [4] it was 0.895 (inactive); in assay [5], -0.226 (inactive); in [11] it was -0.876 (inactive); in assay [13], 3.1 (inactive). The z-score is 0.179 (inactive) in assay [14]; 0.259 (inactive) in assay [15]; 0.485 (inactive) in assay [16]; -0.0856 in assay [17]; 0.879 (inactive) in assay [18]; -0.0146 (inactive) in assay [19]. Also, in assay [20], the z-score is -0.305.
